Screens from PubChem.
The list is not random: actives were taken first. Their share in the collection is about 1.6%.
Dyrk1A ADPGlo: Dyrk1A (rat) kinase inhibition. Q63470. ADP-Glo luminescence, NFATc1 peptide. inhibition, % at 12.5 µM. 0.43% of 310,000 active; in the data active = inhibition above about 50%
Bfl-1 A1 inh: inhibitors of the anti-apoptotic protein A1, read as caspase activation; MEF A1-2A-BIM cells, Caspase-Glo 3/7 luminescence, 3 h; percent of clofoctol response, vehicle zero; caspase activation, % (no concentration beside the values); 0.066% of 330,000 active;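 active = over half of replicate activation scores above 10%, or exactly half above 10 with the replicate mean above 10; inconclusive = replicate mean below 10 yet half the replicates above 10; inactive = over half of replicates below 10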
dFosB act-1: mouse delta FosB homodimer activation; P13346; purified delta FosB, TAMRA-CDK5 oligo fluorescence polarization; percent of positive-control signal above neutral wells; activation, % at 25 µM; 0.99% of 340,000 active; AID 493131;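 active = mean activation above about 17%, with every replicate also reaching it, limit read from the data, passing the limit was not always enough; inconclusive = only one of the two conditions met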
B2AR ag: agonists of human beta-2 adrenergic receptor inducing internalization. P07550. Am2.2-beta2AR cells, FAP receptor internalization, flow cytometry. response, % (test concentration not listed). 0.43% of 340,000 active. AID 504454;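 active = response above a set limit, near 3 SD of response in nonfluorescent compounds, cut at about 42% in these data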
Target sequence (P07550 whole entry, looked up): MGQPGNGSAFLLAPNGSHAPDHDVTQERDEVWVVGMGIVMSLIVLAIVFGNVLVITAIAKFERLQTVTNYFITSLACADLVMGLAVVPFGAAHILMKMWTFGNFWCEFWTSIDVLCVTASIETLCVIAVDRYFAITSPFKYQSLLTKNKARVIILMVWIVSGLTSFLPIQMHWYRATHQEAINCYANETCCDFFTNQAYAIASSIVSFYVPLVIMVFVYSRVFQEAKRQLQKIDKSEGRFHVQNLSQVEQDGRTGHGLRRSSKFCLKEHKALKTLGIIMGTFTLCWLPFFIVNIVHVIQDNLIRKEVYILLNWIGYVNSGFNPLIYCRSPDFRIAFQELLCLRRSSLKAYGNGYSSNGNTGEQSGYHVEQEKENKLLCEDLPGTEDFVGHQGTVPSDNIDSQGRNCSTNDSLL
dFosB act-2: activators of mouse delta FosB homodimer DNA binding; activation, % at 24.9 µM; shares compounds with dFosB act-1; purified delta FosB, TAMRA-CDK5 oligo fluorescence polarization; normalised: neutral wells 0, positive control 100; 2,400 tested, under 10 active;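 active = highest replicate activation at or above 34% and every replicate reaching that threshold; inconclusive = meets only one of the two criteria; inactive = meets neither criterion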;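 also: higher polarization means more probe DNA bound by delta FosB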
Numbers stand for hits; – = inactive; ? = inconclusive; · = not tested or not shown.

SMILES	Dyrk1A ADPGlo	Bfl-1 A1 inh	dFosB act-1	B2AR ag	dFosB act-2
CN(C)/C=C(\C#N)c1nc2ccccc2[nH]1	–	–	–	–	·
COc1ccc(C(=O)NCC(c2ccco2)N(C)C)cc1S(=O)(=O)NCc1ccc(Cl)cc1 (stereo not drawn)	–	–	–	–	·
Cc1ccc(C)c(NC(=O)/C(C#N)=C/c2cn(CC(=O)NCc3ccco3)c3ccccc23)c1	–	–	–	–	·
Cc1ccc2nc(SCC(=O)Nc3ccccc3N3CCOCC3)c(C#N)cc2c1	–	–	–	–	·
CC(C)NS(=O)(=O)c1ccc(OCC(=O)Nc2ccc3c(c2)OCO3)c(Cl)c1	–	–	–	–	·
CC(C)CCNC(=O)c1ccc(-c2ccccc2)cc1	·	–	·	·	·
O=C(C[C@@H]1C/C=C\C[C@@H](NC(=O)OCC2c3ccccc3-c3ccccc32)C(=O)OCCNC1=O)N[C@@H](CO)Cc1ccccc1	·	–	–	–	·
CCc1ccc2nc(SCC(=O)Nc3ccccc3N3CCOCC3)c(C#N)cc2c1	–	–	24	–	–
COc1cccc(NC(=O)Nc2nnc(Cc3ccc(F)cc3)s2)c1	–	–	29	–	–
Cc1ccc(SCc2c(C(=O)N/N=C/c3ccccc3)nnn2-c2nonc2N)cc1	–	–	25	–	–
CC(OC(=O)c1ccc(NS(=O)(=O)c2ccc3[nH]c(=O)[nH]c3c2)cc1)C(=O)Nc1ccc(Cl)cc1 (stereo not drawn)	–	–	22	–	–
CCOc1cccc(/C=C2/NC(=O)N(CC(=O)Nc3cccc(C)c3)C2=O)c1O	–	–	23.4	–	–
Cc1cccc(C)c1NC(=O)COC(=O)c1ccc(N2CCCC2)c([N+](=O)[O-])c1	–	–	51	–	–
O=C1c2cccc([N+](=O)[O-])c2C(=O)N1C1CCCCC1	–	–	–	–	·
CC[C@H](C)[C@@H]1NC(=O)c2cc([N+](=O)[O-])cc(F)c2NCCCC[C@@H](C(N)=O)NC(=O)[C@H](CCCCN)NC1=O	–	–	21	–	–
COc1ccc(OC)c(NC(=O)CCN2CCN(CCO)CC2)c1	–	–	–	–	·
Brc1ccc(/C=N/Nc2nc3ccccc3o2)cc1	–	–	–	–	·
Cc1ccc2nc(Cl)c(/C=C/C(=O)c3ccco3)cc2c1	–	–	–	–	·
N#Cc1ccc(C(=O)NC(=S)N2CCN(C=O)CC2)cc1	·	–	–	–	·
COc1ccc(C(=O)O)cc1S(=O)(=O)N1CCN(Cc2ccc3c(c2)OCO3)CC1	·	–	–	–	·
O=C(N/N=C(\c1ccccc1)c1cccnc1)c1cc(O)ccc1O	·	–	·	·	·
COc1ccc(-n2ncc3c(N4CCN(c5cc(C)ccc5C)CC4)ncnc32)cc1	–	–	–	–	·
O=C(CCc1nnc2ccc(NCc3ccco3)nn12)Nc1cccc(F)c1	–	–	–	–	·
Cc1ccc(NC(=O)NNC(=O)c2cc3ccccc3cc2O)cc1C	–	–	54	–	–
CCOC(=O)c1c2ccc(OCC(=O)NN)cc2n2ccccc12	–	–	–	–	·
SMILES	Dyrk1A ADPGlo	Bfl-1 A1 inh	dFosB act-1	B2AR ag	dFosB act-2
COc1cccc(NC(=O)Nc2cc(NC(=O)Nc3cccc(OC)c3)c(C)nc2C)c1	–	–	18	–	–
COc1ccc(CNC(=O)Cc2csc(Nc3nc(=S)[nH]c4ccccc34)n2)cc1	–	–	35.4	–	–
Cc1cc(=O)[nH]c(N/N=C/c2c(C)nn(-c3ccc(F)cc3)c2Cl)n1	·	–	46	–	–
Cc1cccc(C2(c3cccc(C)c3)OC(=O)c3ccccc32)c1	–	–	–	–	·
O=C(NNC(=O)c1ccccc1F)c1ccc(S(=O)(=O)N2CCCCC2)cc1	–	–	–	–	·
Cc1cccc(NC(=O)CN2C(=O)N/C(=C/c3ccc(C)s3)C2=O)c1	–	–	31.0	–	–
COc1ccc(/C=C/C(=O)Oc2ccc(/C=N/NC(=O)c3ccncc3)cc2)cc1	–	–	22.3	–	–
COc1ccc(NC(=O)COC(=O)c2ccc(S(=O)(=O)N(C)c3ccccc3OC)cc2)cc1OC	–	–	–	–	·
O=C(CNC(=O)c1n[nH]c2ccccc12)Nc1ccc(F)c(F)c1F	·	–	23	–	–
CC(C)C[C@H](NC(=O)c1[nH]cnc1C(=O)Nc1ccc(CNC(=O)OC(C)(C)C)cc1)C(=O)OCc1ccccc1	–	–	–	–	·
CCCNC(=O)C(Cc1ccc(C(F)(F)F)cc1)NC(=O)c1ccc(C#N)cc1 (stereo not drawn)	–	–	–	–	·
Oc1ccc(C[C@H]2CNC(=S)N2CC2CCCN2C[C@H](Cc2ccccc2)N2C[C@H](Cc3ccc(O)cc3)N(CCc3ccccc3)C2=S)cc1 (stereo partly drawn)	·	·	67	–	–
CCc1ccc(OCC(=O)NNC(=O)Cc2c(F)cccc2Cl)cc1	·	–	28.6	–	–
O=C(COC(=O)c1cc([N+](=O)[O-])ccc1NCCO)Nc1cccc(S(=O)(=O)N2CCCC2)c1	–	–	31	–	–
Cc1ccc(-n2ncc3c2CC(C)(C)CC3NC(=O)c2ccncc2)cc1 (stereo not drawn)	–	–	–	–	·
CC(=O)Nc1ccc(S(=O)(=O)NCCS(=O)(=O)N2CCN(c3ccccc3F)CC2)cc1	–	–	21.6	–	–
Oc1cc(Nc2ccncc2)cc2cccnc12	–	–	–	–	·
Cc1cccc(NC(=O)Cc2nnc(NC(=O)Nc3ccccc3F)s2)c1	–	–	40	–	–
CCOc1ccc(CCN2C(=S)N([C@@H](CC(C)C)CN3CCCC3CN3C(=S)NC[C@@H]3Cc3ccc(O)cc3)C[C@@H]2Cc2ccccc2)cc1 (stereo partly drawn)	·	·	65	–	–
C=CCNc1nc(Nc2ccc(-c3nc4ccccc4o3)cc2)nc(N2CCOCC2)n1	–	–	28	–	–
CCCn1c(N)c(C(=O)CSc2nc3ncc(Cl)cc3[nH]2)c(=O)[nH]c1=O	–	–	–	–	·
COc1ccc(CCNC(=O)CCn2c(SCC#N)nc3ccccc3c2=O)cc1OC	–	–	22	–	–
Cn1nnc(NC(=S)NC(=O)c2ccc(-c3ccc(Br)cc3)o2)n1	–	–	32.8	–	–
CNc1nc(NCc2ccccc2)c2ccccc2n1	–	–	–	–	·
CCc1c(C)c(C#N)c2nc3ccccc3n2c1NCCN(C)C	–	–	20.9	–	–
Cc1ccc(S(=O)(=O)NCCC(=O)Nc2ncccc2O)cc1C	–	–	–	–	·
COc1ccccc1C(=O)Nc1nc2cc3c(cc2s1)OCCO3	–	–	30.9	–	–
COc1ccc(NC(=O)Nc2ccc(N3CCOCC3)c3nonc23)c(OC)c1	–	–	26	–	–
